High-throughput results (PubChem)
M1 ag parental: M1 agonist counterscreen hit in parental CHO-K1 cells | Fluo-8 calcium fluorescence; scaled to maximal ATP response, vehicle zero | activation, % at 3 µM | actives 0.48% (n = 360,000) | AID 602248; in the data active means activation above about 15%;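 further: untransfected CHO-K1 host cells lacking M1 receptor as counterscreen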
M1 PAM: human CHRM1 positive allosteric modulation. P11229. CHO-K1 hM1, Fluo-8 calcium fluorescence, ACh EC20; 0% = ACh EC20, 100% = maximal ACh. activation, % at 3 µM. actives 0.088% (n = 360,000); in the data active means activation above about 19%, passing the limit was not always enough
Target sequence (P11229 whole entry, looked up): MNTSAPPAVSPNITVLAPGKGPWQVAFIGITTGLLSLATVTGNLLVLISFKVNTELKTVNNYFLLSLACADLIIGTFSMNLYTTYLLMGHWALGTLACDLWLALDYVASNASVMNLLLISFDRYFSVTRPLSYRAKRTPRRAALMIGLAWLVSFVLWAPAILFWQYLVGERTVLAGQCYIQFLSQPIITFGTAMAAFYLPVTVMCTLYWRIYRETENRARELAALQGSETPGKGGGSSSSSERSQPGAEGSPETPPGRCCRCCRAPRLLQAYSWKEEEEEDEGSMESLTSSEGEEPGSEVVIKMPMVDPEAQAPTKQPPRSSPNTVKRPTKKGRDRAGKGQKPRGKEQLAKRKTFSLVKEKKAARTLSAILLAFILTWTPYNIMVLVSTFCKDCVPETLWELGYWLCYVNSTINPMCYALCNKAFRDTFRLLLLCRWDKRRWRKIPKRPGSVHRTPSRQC
CHO-K1 Ca antag: M1 antagonist counterscreen hit in parental CHO-K1 cells; actives 0.6% (n = 360,000); ATP-induced calcium, Fluo-8 fluorescence; inhibition, % at 3 µM; AID 602250;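 active means inhibition above a per-plate cutoff, the plate's mean sample inhibition plus 3 SD, cut at about 24% in these data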;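 further: 0% = DMSO plus EC80 ATP and 100% = DMSO alone without ATP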
CHRM1 antagonist: human CHRM1 antagonism; actives 1.3% (n = 360,000); inhibition, % at 3 µM; CHO-K1 hM1, Fluo-8 calcium fluorescence, ACh EC80 antagonist;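 active means percent inhibition above its own plate's cutoff, namely the mean of that plate's compound wells plus 3 SD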;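 further: peak over basal fluorescence ratio during 140 s after agonist addition; 0% = ACh EC80 plus DMSO and 100% = DMSO alone without agonist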
CHRM1 agonist: activates human CHRM1 receptor; CHO-K1 hM1, Fluo-8 calcium fluorescence, agonist mode; 0% DMSO, 100% acetylcholine EC100; activation, % at 3 µM; actives 0.33% (n = 360,000); AID 588814;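 active means activation above the run's mean compound activation plus 3 SD, cut at about 16% in these data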;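 further: peak over basal fluorescence ratio within a 140 s kinetic read after compound addition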
CHO-K1 Ca PAM: M1 PAM counterscreen hit in parental CHO-K1 cells. ATP EC20, Fluo-8 calcium fluorescence; 0% at ATP EC20, 100% at ATP max. actives 0.02% (n = 360,000). activation, % at 3 µM;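 active means activation above the run cutoff, the mean activation of all test compounds plus 3 SD, cut at about 40% in these data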;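 further: peak over basal fluorescence ratio in a 140 s read after ATP addition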
* = called active by the depositor; . = no result given. In the library only some 2.4% were active in any assay of this set; here they are far more common.

SMILES	M1 ag parental	M1 PAM	CHO-K1 Ca antag	CHRM1 antagonist	CHRM1 agonist	CHO-K1 Ca PAM
Cc1ccc(S(=O)(=O)NC(=O)C2(C)CCN2C(=O)C2CCCCC2)nc1 (stereo not drawn)	-1	23	28*	-7	8	-6
COCCN1C(=O)C(=O)/C(=C(/O)c2ccc(S(=O)(=O)N3CCOCC3)cc2)C1c1cccc(OC)c1 (stereo not drawn)	1	6	8	-1	-3	7
CC(C)Oc1ccc(CN2CCC2(C)C(=O)Nc2cnc3ccccc3c2)cc1 (stereo not drawn)	2	-14	1	15	-5	-3
Cn1c(=O)c2c(nc(NCc3ccco3)n2C/C=C/c2ccccc2)n(C)c1=O	2	-10	-3	32*	0	15
O=C1CC(N(O)c2ccccc2)C(=O)N1c1cc(Cl)cc(Cl)c1 (stereo not drawn)	1	5	-4	-8	27*	16
COC(=O)c1[nH]c2ccccc2c1NC(=O)CN1CCN(c2cccc(OC)c2)C(C)C1 (stereo not drawn)	2	-2	28*	9	-3	-7
Cc1cccc(NC(=O)Nc2cc(C)cc(C)n2)c1	1	18	-10	-15	-9	24
Cc1ccsc1C(=O)N1CCCC(CO)(Cc2ccccc2)C1 (stereo not drawn)	2	4	4	-4	0	-2
CCC1(CC)NC(=O)N(CC(=O)N2CCc3ccccc32)C1=O	0	10	-11	-23	-5	13
COc1cccc(C(=O)NCCS(=O)(=O)NCc2ccco2)c1	1	7	37*	-14	-3	8
O=C(CSc1ccc2nnc(-c3cccnc3)n2n1)NCc1ccc2c(c1)OCO2	0	-27	-4	64*	-10	12
O=C(O)c1cccc(NC(=S)N/N=C/c2ccccc2OCc2ccc(Br)cc2)c1	1	-9	27*	14	-6	-13
COc1ccccc1CN(C)C[C@H]1OCc2cnnn2CCCC(=O)N([C@H](C)CO)C[C@@H]1C	0	10	20	-17	0	-8
O=C(Nc1ccc(OC(F)(F)F)cc1)N1CCc2nc(NCc3cccc(Oc4ccccc4)c3)ncc2C1	10	-26	17	43*	0	-10
CCC(=O)NCCc1nc2cc(NC(=O)Nc3ccccc3)ccc2n1C	1	3	-10	-8	-2	8
CCc1nc2ccc(C(=O)N3CCN(C)CC3)cn2c1N(C)CCCc1ccccc1	2	-30	-14	33*	-8	14
O=C(NCc1cccs1)c1nc(-c2cccs2)no1	0	2	10	-1	-7	-5
CCN(CC)S(=O)(=O)c1ccc(/C=C/C(=O)Nc2ccc(Br)cc2F)cc1	2	-20	3	31*	-9	6
CCN(CC)c1ccc(C=C2SC(=S)NC2=O)cc1	15	-36	21	83*	111*	-6
Cc1cc(/C=C\c2ccc3cc(N(C)C)ccc3[n+]2C)c(C)n1-c1ccccc1	20*	-28	35*	90*	26*	-7
CN(CCOc1ccc(Cl)cc1)C(=O)c1cc(-c2ccco2)nc2ccccc12	9	-11	24*	38*	-1	-3
COc1ccccc1Nc1nc2cc(C)ccc2cc1C#N	16*	15	10	-1	-7	14
OC[C@@H]1CN(Cc2ccco2)C[C@H](n2cnc3c(N4CCOCC4)ncnc32)O1	0	6	-6	-10	-1	13
CCCCCn1nc(C(=O)OCC(=O)c2c(N)n(C)c(=O)n(C)c2=O)c2ccccc2c1=O	1	8	-15	-6	-1	19
Cc1ccc(NC(=O)c2ccc3c(SCC(=O)O)c4c(nc3c2)CCCC4)c(Br)c1	0	6	-4	-13	0	-11
CCCN(CC(=O)Nc1ccccc1C)C(=O)C1CC(=O)N(c2ccc(CC)cc2)C1 (stereo not drawn)	0	5	5	-4	-2	17
Fc1ccc(OCCOCCN2CCCC2)cc1	1	0	-2	-5	-6	0
COC(C[C@@H](O)[C@H](C)[C@@H](O)COCc1ccccc1)OC	1	-32	-10	51*	-9	14
